{"source": "PubChem BioAssay (Tox21)", "note": "Inconclusive results are not listed. A call without a number means that no potency is given here. Calls of active or inactive are those of the source. The call rests on the fitted dose curve; in most records, active means well fitted cell-killing curve with a large enough effect in the repeat runs; inconclusive means weak or mixed curves, or effect the other way; inactive means flat fitted curve, though single readings scatter. Starred links: 1 amine or outer side, 2 acyl side, 3 side chain; linkers in the order of their positions; H or OH if unused. Positions of bridges follow the written chain, without caps; N, C: chain ends. Non-standard residues stand in square brackets, D forms with d. Residues, ends and D or L forms follow the SMILES beside them. *: point of attachment. X5 = NC1=N[C@@H]([C@H](N[*:1])C(=O)[*:2])C[C@H](O)N1; ΔAla(Z-3-ureido) = NC(=O)N/C=C(\\N)C(=O)O; β3hOrn = NCCC[C@H](N)CC(=O)*; Dap = NC[C@H](N)C(=O)O", "data": [{"test": "qHTS assay to identify small molecule antagonists of the androgen receptor (AR) signaling pathway using the MDA cell line - cell viability counter screen (AID 743041; further: nearly all actives have a fitted effect of over 45% in size; further: potency means the concentration at half of the fitted maximal effect)", "settings": "MDA-kb2 viability, CellTiter-Fluor, 16 h, cells co-treated with R1881 androgen agonist; series mostly up to 70.3 µM", "summary_of_the_method": "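Using the breast carcinoma line MDA-kb2 AR-luc, test chemicals were co-incubated with R1881 for 16 h; CellTiter-Fluor reagent, added at 15.5 h, provided a fluorescence measure of live cells.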", "values": [{"smiles": "O=C(O)c1ccc(OCCn2ccnc2)cc1", "Potency": "inactive"}, {"smiles": "COc1ccc(CNCC(O)COc2ccc3[nH]c(=O)ccc3c2)cc1OC", "note": "(stereo not drawn)", "Potency": "inactive"}, {"smiles": "Cc1cc(C(=O)NNCc2ccccc2)no1", "Potency": "inactive"}, {"smiles": "Nc1ncnc(Nc2ccc(Cl)cc2)n1", "Potency": "inactive"}, {"smiles": "CCCCC(=O)OCC(=O)[C@]1(O)Cc2c(O)c3c(c(O)c2[C@@H](O[C@H]2C[C@H](NC(=O)C(F)(F)F)[C@H](O)[C@H](C)O2)C1)C(=O)c1c(OC)cccc1C3=O", "Potency": "inactive"}, {"smiles": "CCCCCCCCCCCCCCCCCCCCCCO", "Potency": "inactive"}, {"smiles": "O=C1NC(=O)[C@H]2[C@@H]1[C@@H]1C=C[C@H]2C1", "Potency": "inactive"}, {"smiles": "O=C(O)C1CCCN1", "note": "(stereo not drawn)", "Potency": "inactive"}, {"smiles": "NC(=O)OCC(O)COc1ccc(Cl)cc1", "note": "(stereo not drawn)", "Potency": "inactive"}, {"smiles": "COC(=O)CC[C@H](N)C(=O)O", "Potency": "inactive"}, {"smiles": "CC1(C)S[C@@H]2[C@H](NC(=O)C(C(=O)O)c3ccsc3)C(=O)N2[C@H]1C(=O)O", "note": "(stereo partly drawn)", "Potency": "inactive"}, {"smiles": "CCOC(=O)Oc1c(OC)cc(C(=O)O[C@@H]2C[C@@H]3CN4CCc5c([nH]c6cc(OC)ccc56)[C@H]4C[C@@H]3[C@H](C(=O)OC)[C@H]2OC)cc1OC", "Potency": "inactive"}, {"smiles": "CC(O)CN(C)C", "note": "(stereo not drawn)", "Potency": "inactive"}, {"smiles": "CO[C@H]1O[C@@H]2O[C@@]3(C)CC[C@H]4[C@H](C)CC[C@@H]([C@H]1C)[C@@]24OO3", "Potency": "inactive"}, {"smiles": "CCCCCCCCCCCCCCCC(=O)O[C@@H]1[C@@H](O)[C@@H](O)[C@@H]([C@H](NC(=O)[C@@H]2C[C@@H](CCC)CN2C)[C@H](C)Cl)O[C@@H]1SC", "Potency": "inactive"}, {"smiles": "COc1ccccc1N1CCN(CCCC(=O)c2ccc(F)cc2)CC1", "Potency": "inactive"}, {"smiles": "COC1=C(C(=O)O)N2C(=O)[C@@H](NC(=O)[C@H](N)C3=CCC=CC3)[C@H]2SC1", "Potency": "inactive"}, {"smiles": "CCNC(=O)[C@@H]1CCCN1C(=O)[C@H](CCCN=C(N)N)NC(=O)[C@H](CC(C)C)NC(=O)[C@@H](CC(C)C)NC(=O)[C@H](Cc1ccc(O)cc1)NC(=O)[C@H](CO)NC(=O)[C@H](Cc1c[nH]c2ccccc12)NC(=O)[C@H](Cc1cnc[nH]1)NC(=O)[C@@H]1CCC(=O)N1", "Potency": "inactive"}, {"smiles": "NCCCC[C@H](NC(=O)[C@@H]1CCCN1C(=O)[C@@H]1CSSC[C@H](NC(=O)CNC(=O)CNC(=O)CN)C(=O)N[C@@H](Cc2ccc(O)cc2)C(=O)N[C@@H](Cc2ccccc2)C(=O)N[C@@H](CCC(N)=O)C(=O)N[C@@H](CC(N)=O)C(=O)N1)C(=O)NCC(N)=O", "note": "(H-GGGCYFQNCPKG-NH2; disulfide 4-9)", "Potency": "inactive"}, {"smiles": "NCCC[C@H](N)CC(=O)N[C@H]1CNC(=O)[C@H]([C@H]2C[C@H](O)NC(N)=N2)NC(=O)/C(=C/NC(N)=O)NC(=O)[C@H](CO)NC(=O)[C@H](CO)NC1=O", "note": "(β3hOrn-[Dap]SS[ΔAla(Z-3-ureido)][X5]; lactam 1-C)", "Potency": "inactive"}, {"smiles": "CCCC1C(=O)N2C(N(C)C)=Nc3ccc(C)cc3N2C1=O", "note": "(stereo not drawn)", "Potency": "inactive"}, {"smiles": "CC(=O)N[C@@H]1C(O[C@H]2O[C@H](C(=O)O)C(O)[C@H](O)[C@H]2O)[C@H](O)[C@@H](CO)O[C@H]1O[C@@H]1C(C(=O)O)O[C@@H](O[C@H]2[C@H](O)[C@@H](CO)OC(O)[C@@H]2NC(C)=O)[C@H](O)[C@H]1O", "note": "(stereo partly drawn)", "Potency": "inactive"}, {"smiles": "COc1cc(C[C@@H]2NCCc3cc(O)c(O)cc32)cc(OC)c1OC", "Potency": "inactive"}, {"smiles": "CC(=O)Nc1c(I)c(C(=O)N[C@H]2C(O)O[C@H](CO)[C@@H](O)[C@@H]2O)c(I)c(N(C)C(C)=O)c1I", "note": "(stereo partly drawn)", "Potency": "inactive"}, {"smiles": "O=C(O)[C@@H](O)[C@H](O)[C@H](O)[C@@H](O)C(=O)O", "note": "(tested in a mixture with another compound)", "Potency": "inactive"}, {"smiles": "CC(=O)Nc1c(I)c(C(=O)O)c(I)c(N(C)C(C)=O)c1I", "Potency": "inactive"}, {"smiles": "COC(=O)CCC(=O)CN", "Potency": "inactive"}, {"smiles": "Cc1ccc(C2(O)CCN(CCCC(=O)c3ccc(F)cc3)CC2)cc1", "Potency": "inactive"}, {"smiles": "CNc1cc(OC)c(C(=O)N[C@H]2CCN(Cc3ccccc3)[C@H]2C)cc1Cl", "Potency": "inactive"}, {"smiles": "Cc1ccc(S(=O)(=O)NC(=O)N[C@@H](C)Cc2ccccc2)cc1", "Potency": "inactive"}, {"smiles": "C=CC1=C(C)C2=CC3=NC(=C(CC(=O)[O-])C4=NC(=C(C)C4=C([O-])[O-])C=c4[n-]c(c(C)c4CC)=CC1=N2)C(CCC(=O)[O-])C3C.[Cu+2].[Na+].[Na+].[Na+]", "note": "(stereo not drawn)", "Potency": "22.1 µM (active)"}, {"smiles": "CCN(CC)CCOc1ccccc1OC", "Potency": "inactive"}, {"smiles": "NC[C@@H]1O[C@H](O[C@H]2[C@@H](O)[C@H](O[C@@H]3[C@@H](O)[C@H](N)C[C@H](N)[C@H]3O[C@H]3O[C@H](CO)[C@@H](O)[C@H](O)[C@H]3N)O[C@@H]2CO)[C@H](N)[C@@H](O)[C@@H]1O", "Potency": "inactive"}]}]}
